What all share (test): NCI-60 one-dose screen, 48 h (100 = growth as untreated, 0 = no growth, -100 = all killed)
Common to all, as to conditions: 10 µM unless noted

Assay [1] has as its system NCI-H23 lung.
The test system of assay [2] is NCI-H226 lung.
The subject of assay [3] is NCI-H322M lung.
Assay [4] has as its system HOP-62 NSCLC.
In assay [5] the test system is NCI-H460 lung.
Assay [6] has as its system HOP-92 NSCLC.
Assay [7] relates to NCI-H522 lung.
The subject of assay [8] is A549/ATCC NSCLC.
Assay [9] has as its system 786-0 renal.
The subject of assay [10] is COLO 205 colon.
The subject of assay [11] is DU-145 prostate.
In assay [12] the test system is K-562 leukemia.
For assay [13], the system named is MALME-3M melanoma.
For assay [14], the system named is MDA-MB-231 breast.
Assay [15] relates to RXF 393 renal.
The subject of assay [16] is SF-268 CNS.
For assay [17], the system named is SF-295 CNS.
Assay [18] deals with SF-539 CNS.
Assay [19] has as its system UACC-257 melanoma.
Assay [20] relates to M14 melanoma.

Several values for one entry are separate records, joined by “and”; a condition that tells them apart may be missing. Equal entries are not always repeated. The panel holds about 83,000 compounds, 20% with a hit somewhere; the sample as a whole holds those more often.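 Assay: single dose, 48 h. Readout: percent growth (0 = no net growth; negative = cell death). Active: <10.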 Values without a mark were called inactive. Activity calls are given as the source filed them.

Consider `CN(C)CCN1C(=O)c2c(c3c4ccccc4n4c3c3c2c2ccccc2n3C2CC(O)C(O)C4(C)O2)C1=O` (stereo not given), for which the growth in [1] is 23.1%; in assay [2], 18.6%; in assay [3] it was 34.8%; in [4] it was 14.2%; in assay [5], 2.33% (active); in [6], 75.9%. The growth was -5.02% (active) in assay [7]; 5.47% (active) in assay [8]; 29.3% in assay [9]; 18.9% in [10]; 16.9% in assay [11]; 11.4% in assay [12]. Besides, the growth in assay [13] was 23.5%; in [14], 58.4%; in assay [15], 29.9%; in assay [16], 35.2%; in [17], 8.95% (active); in assay [18], 24.3%. In addition, the growth in assay [19] was 34.7%; in assay [20], 23.9%.
As to `BrC1=C(Br)C(Br)(Br)C(Br)=C1Br`, the growth is 93% in [1]; 91.7% in [2]; 107% in assay [3]; 101% in assay [4]; 102% in assay [5]; 105% in [6]. Besides, the growth in [7] was -15.2% (active); in assay [8], 95.2%; in assay [9] it was 82.4%; in assay [10] it was 69.6%; in assay [11] it was 106%; in assay [12] it was 32.9%. The growth is 106% in assay [13]; 73.7% in assay [14]; 75.1% in assay [15]; 97.8% in assay [16]; 113% in assay [17]; 82.2% in assay [18]. Besides, the figures for the growth in [19] and in assay [20] were 84.7% and 65.2%, respectively.
On to `Cc1ccc(/C=C2\COc3ccc(O)c(O)c3C2=O)cc1`, for which the growth was 29.1% in assay [1]; 61.5% in assay [2]; 31.3% in [3]; -1.56% (active) in assay [4]; 8.32% (active) in assay [5]; -18% (active) in assay [6]. Also, the growth is -74.8% (active) in [7]; 27.4% in assay [8]; -71% (active) in [9]; 30.2% in assay [10]; 4.29% (active) in [11]; 13% in [12]. The growth is -27.3% (active) in assay [13]; -24.8% (active) in [14]; -35.3% (active) in [15]; -37.6% (active) in [16]; 33.1% in assay [17]; -63.9% (active) in assay [18]. Moreover, the figures for the growth in assay [19] and in assay [20] were 10.1% and 3.41% (active), respectively.
For `CC/C(=C(/c1ccc(Cl)cc1)c1ccc(OCCN2CCOCC2)cc1)c1ccccc1`, the growth is 87.5% in [1]; 108% in assay [2]; 104% in assay [3]; 106% in assay [4]; 96.1% in [5]; 98.4% in assay [6]. The growth in assay [7] is 88.6%; in assay [8], 89.9%; in [9], 103%; in assay [10] it was 99.8%; in assay [11], 98.4%; in assay [12], 63.7%. The growth was 104% in assay [13]; 95.5% in [14]; 107% in assay [15]; 90.5% in assay [16]; 97.1% in [17]; 104% in [18]. Moreover, the growth in [19] is 98.8%; in assay [20] it was 99.5%.
Take `COc1ccc(-c2nn3c(-c4cc(F)c(Cl)cc4Cl)nnc3s2)cc1`: the growth was 54.1% in assay [1]; 80% in assay [2]; 79.2% in [3]; 30.6% in assay [4]; 32.5% in [5]; 37.6% in assay [6]. Besides, the growth was 23.1% in assay [7]; 51.1% in [8]; 46.2% in assay [9]; 62.9% in assay [10]; 77.3% in assay [11]; 16.1% in [12]. The growth in [13] is 41.4%; in assay [14], 55.2%; in assay [15], 61.4%; in assay [16], 60.3%; in [17], 13.1%; in [18] it was 47%. In addition, the growth was 72.6% in [19] and 15.5% in assay [20].
With `CCCO/N=C/c1ccccn1`, the growth in assay [1] is 105% and 96.6%; in assay [2], 99.2% and 100%; in [3], 112%; in [4], 104% and 88.2%; in [5] it was 105% and 109%; in [6], 105%. The growth is 94.8% and 87.3% in assay [7]; 97.5% and 104% in [8]; 107% and 101% in [9]; 112% and 108% in [10]; 102% and 111% in assay [11]; 99.5% and 103% in assay [12]. Also, the growth is 110% and 105% in assay [13]; 103% and 111% in assay [14]; 112% and 122% in assay [15]; 96.4% and 104% in [16]; 131% and 95.3% in assay [17]; 110% and 95% in assay [18]. Besides, the growth is 102% and 96.8% in [19]; 105% and 103% in assay [20].
As to `O=C1OCC2=C1C(c1cccc(C(F)(F)F)c1)c1cc3c(cc1N2CCO)OCCO3` (stereo not given), the growth in assay [1] was 28.5%; in assay [2] it was 52.3%; in [3], 51.3%; in [4] it was 23.5%; in [5], 7.21% (active); in assay [6] it was 63.3%. Further, the growth is 7.2% (active) in assay [7]; 16.3% in assay [8]; 25.5% in [9]; -17.7% (active) in assay [10]; 16% in [11]; 9.6% (active) in assay [12]. Moreover, the growth in assay [13] was 49.5%; in assay [14], 37.6%; in assay [15], 10.9%; in [16], 38.8%; in assay [17], 0.743% (active); in assay [18], -8.3% (active). The growth was 65.3% in assay [19] and -6.89% (active) in assay [20].

(Values after PubChem BioAssay (NCI).)
